Screening data as filed in PubChem BioAssay.
ZTA counter: ZTA (EBV) inhibition in EBNA-1 counter-screen; P03206; ZTA-DNA binding, fluorescence polarization; inhibition, % at 11 µM; hit rate 0.15% among 320,000; in the data active = inhibition above about 33%
TPT1 inhibitor: Candida albicans TPT1 enzyme inhibitors, primary screen, biochemical, fluorescence polarization. tRNA 2'-phosphotransferase TPT1 (Candida albicans SC5314). recombinant caTPT1, FP RNA substrate dephosphorylation. inhibition, % at 5 µM. hit rate 0.81% among 300,000;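 active = inhibition above the mean of all tested compounds plus 3 SD, set per screening campaign, cut at about 24% in these data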
Rpn11 inh: Rpn11 (PSMD14) deubiquitinase inhibitors, primary screen, biochemical, fluorescence polarization, uHTS. hit rate 0.59% among 360,000. human 26S proteasome, Ub4-pepOG fluorescence polarization; 20S core pre-blocked with epoxomicin. 26S proteasome non-ATPase regulatory subunit 14 (Homo sapiens), O00487. inhibition, % at 20 µM. AID 588493, 2011;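 active = inhibition at 20 µM, scaled to each plate's controls, above about 33%, limit read from the data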
Target sequence (O00487 whole entry, looked up): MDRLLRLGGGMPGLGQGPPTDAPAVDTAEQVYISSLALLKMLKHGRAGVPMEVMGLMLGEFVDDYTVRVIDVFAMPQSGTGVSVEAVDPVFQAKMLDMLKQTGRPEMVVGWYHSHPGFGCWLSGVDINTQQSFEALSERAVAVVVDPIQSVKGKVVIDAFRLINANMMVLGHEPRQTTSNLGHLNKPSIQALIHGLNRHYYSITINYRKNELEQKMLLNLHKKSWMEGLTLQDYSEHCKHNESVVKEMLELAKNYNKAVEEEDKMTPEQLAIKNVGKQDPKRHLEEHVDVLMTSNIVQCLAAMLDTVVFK
GRIN3A LBD mod: binders of NR3A ligand-binding domain, primary screen, biophysical, differential scanning fluorimetry, uHTS; hit rate 2.5% among 340,000; NR3A LBD differential scanning fluorimetry, Tm shift; 0% = protein alone, 100% = glycine-bound protein; Glutamate receptor ionotropic, NMDA 3A (GRIN3A) ligand-binding domain; Tm shift relative to glycine control, % at 25 µM;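 active = melting temperature shift of at least 10% of the positive control shift, at one fixed dose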
EBNA-1 inh: EBNA-1 DNA-binding inhibitors, primary screen, biochemical, fluorescence polarization | hit rate 0.34% among 300,000 | inhibition, % at 14.8 µM; in the data active = inhibition above about 28%
dFosB activator: activators of delta FosB homodimer, primary screen, biochemical, fluorescence polarization, TAMRA-CDK5 oligo, single point | Protein FosB (Mus musculus), P13346 | purified delta FosB; percent of positive-control signal above neutral wells | activation, % at 25 µM | hit rate 0.99% among 340,000 | AID 493131, 2011;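 active = mean activation above about 17%, with every replicate also reaching it, limit read from the data, passing the limit was not always enough; inconclusive = only one of the two conditions met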
Target sequence (P13346 whole entry, looked up): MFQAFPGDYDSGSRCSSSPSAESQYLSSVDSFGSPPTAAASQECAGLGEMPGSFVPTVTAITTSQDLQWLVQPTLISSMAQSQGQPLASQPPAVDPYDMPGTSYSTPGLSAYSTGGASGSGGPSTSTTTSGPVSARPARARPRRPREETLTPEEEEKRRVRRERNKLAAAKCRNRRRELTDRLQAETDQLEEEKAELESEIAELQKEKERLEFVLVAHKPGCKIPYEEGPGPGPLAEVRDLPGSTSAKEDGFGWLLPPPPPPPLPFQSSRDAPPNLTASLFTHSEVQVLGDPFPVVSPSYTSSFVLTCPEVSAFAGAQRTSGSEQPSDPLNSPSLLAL
caTPT1 confirm: Candida albicans TPT1 inhibitors, confirmation, biochemical, fluorescence polarization, triplicate; shares compounds with TPT1 inhibitor; recombinant caTPT1, RNase T1 coupled; inhibition, % at 5 µM; hit rate 74% among 2,400;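 active = inhibition above the primary screen limit, the mean inhibition of all tested compounds plus 3 SD, cut at about 25% in these data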
RNase T1 counter: RNase T1 inhibitors, counter-screen for TPT1 inhibitor project, biochemical, fluorescence polarization | inhibition, % at 5 µM | shares compounds with TPT1 inhibitor | RNase T1 cleavage, 1536-well | hit rate 83% among 2,400;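 active = inhibition above the solvent-only control well mean plus 3 SD, limit set per screening run, cut at about 23% in these data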;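 note: inhibitors block cleavage so intact labeled substrate keeps polarization high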
Numbers stand for hits; n = inactive; u = inconclusive; x = no result shown; + = active, no number. Sampled rows, rich in hits. Any-hit rate of the full collection: about 4.5%.

SMILES	ZTA counter	TPT1 inhibitor	Rpn11 inh	GRIN3A LBD mod	EBNA-1 inh	dFosB activator	caTPT1 confirm	RNase T1 counter
COc1ccc(C(=O)/C=C/c2cn(CC(O)CN3CCOCC3)c3ccccc23)cc1 (stereo unspecified)	n	51.5	x	n	n	n	44.8	57.0
CCCCNc1ccc(C(CC(N)=O)NC(=O)Cc2cccc3ccccc23)cc1[N+](=O)[O-] (stereo unspecified)	n	n	n	n	n	n	x	x
Cc1cc(N2CCN(C(=O)c3ccco3)CC2)c2ccccc2n1	n	n	n	n	n	n	x	x
CCOc1cccc(/C=N/NS(=O)(=O)c2ccc(C)c([N+](=O)[O-])c2)c1O	n	94.3	n	n	n	n	n	n
COc1ccc2c(Cl)c(C(=O)N/N=C3\CCCC(=O)C3)sc2c1	n	97.2	x	n	n	n	120.7	114.6
NC(=S)c1c(Cl)cc(C(F)(F)F)cc1Cl	n	n	n	n	n	n	x	x
Cc1ccc(NC(=O)CN(C)C(=O)c2cc(-c3ccco3)nc3ccccc23)cc1	n	24.7	n	n	n	n	n	n
Cc1cccc(N2CCN(C(=O)c3ccc4c(c3)NC(=O)C(CSCc3cccc(F)c3)N4)CC2)c1C (stereo unspecified)	n	134	x	x	n	x	131	125
CCOc1ccc(N2C(=O)C3Sc4[nH]c(=O)sc4C(/C=C/c4ccccc4)C3C2=O)cc1 (stereo unspecified)	n	51	x	n	n	n	34	40
O=C(O)c1cc(S(=O)(=O)NCC2COc3ccccc3O2)ccc1Cl (stereo unspecified)	x	x	n	n	x	n	x	x
COc1ccc(C(=O)N[C@H](C(=O)NCc2cccs2)C(C)C)cc1	n	n	n	n	n	n	x	x
O=C(Nc1ccc(S(=O)(=O)N2CCOCC2)cc1)c1nn(-c2ccc(F)cc2)ccc1=O	n	n	n	n	n	n	x	x
O=C(O)CCn1cc(/C=C2\SC(=S)NC2=O)c(-c2ccccc2)n1	n	54.2	n	n	n	n	n	n
Cc1cc(/C=C2/C(=O)N(C)C(=S)N2C)c(C)n1C1CC1	n	30	n	n	n	n	46	55
O=C(N/N=C/C=C\c1ccco1)c1ccccn1	n	n	n	n	n	n	x	x
O=C(O)Cn1cc(/C=c2/sc3nc4ccccc4n3c2=O)c2ccccc21	n	39	n	n	n	n	28	37
CC[n+]1c(/C=C/c2ccc(OC(C)=O)c(OC)c2)ccc2ccccc21	x	x	n	n	x	n	x	x
O=C(N/N=C/C(Br)=C/c1ccccc1)c1cnccn1	n	n	n	n	n	n	x	x
C=CCN1C=CC(=CC=C(C#N)C#N)C=C1	n	137	x	n	n	n	158	155
CCOc1cc(C(=O)N2CCCN(C)CC2)cc(OCC)c1OCC	n	n	n	n	n	n	x	x
O=S(=O)(c1ccc(NC(=S)N/N=C/c2c3ccccc3cc3ccccc23)cc1)N1CCOCC1	n	73	n	n	n	n	99	104
CCN(CC)c1ccc2cc(S(=O)(=O)c3ccc(C)cc3)c(=O)oc2c1	n	69.6	n	n	n	n	71.5	81.0
CC(C)NC(=O)/C(C#N)=C/c1ccc(N(C)C)o1	n	158	x	n	n	n	177	167
COc1ccc(C(=O)Nc2cc(C(C)=O)c(C)oc2=O)cc1	n	n	n	n	n	n	x	x
c1ccc(-n2ncc3c(N4CCCCC4)ncnc32)cc1	n	n	n	n	n	n	x	x
SMILES	ZTA counter	TPT1 inhibitor	Rpn11 inh	GRIN3A LBD mod	EBNA-1 inh	dFosB activator	caTPT1 confirm	RNase T1 counter
Cc1ccc(S(=O)(=O)N2CCOCC2)cc1NC(=O)COC(=O)CNC(=O)c1ccc(Cl)cc1Cl	x	x	n	n	x	n	x	x
CCN1C(=O)S/C(=C/c2ccc(Oc3ccc([N+](=O)[O-])cn3)c(OC)c2)C1=O	n	n	n	n	n	n	x	x
COc1cc2ccccc2nn1	n	n	n	n	n	n	x	x
O=[N+]([O-])c1cccc(/C=C/c2nc(C=Nc3ccc4ccccc4c3)c(O)o2)c1	n	33	n	11	n	n	n	28
O=C(NCCc1c[nH]c2ccccc12)C(=O)NCC(c1ccco1)N1CCN(c2ccccc2F)CC1 (stereo unspecified)	n	51	n	n	n	n	n	n
CCn1nnc(NC(=O)C(c2ccccc2)c2ccccc2)n1	n	n	n	n	n	n	x	x
CCOC(=O)c1c(NC(=O)C(C)Sc2cccc[n+]2[O-])sc2c1CCN(Cc1ccccc1)C2 (stereo unspecified)	n	71.2	n	n	n	n	76.9	85.6
c1coc(-c2cc3nc(NC4CCCCC4)ccn3n2)c1	x	x	n	x	x	x	x	x
Cc1ccc(NS(=O)(=O)c2cc([N+](=O)[O-])ccc2NNC(=S)Nc2cccc(Cl)c2)c(C)c1	n	36.0	75.6	n	n	n	36.6	45.7
Nc1c(C=C2C=CC(=O)C=C2)c(=O)nc2sc(CC(=O)N3CCOCC3)nn12	n	n	n	n	n	n	x	x
CC(=O)N1c2ccc3ccccc3c2C2C=CCC2C1c1ccc(Br)cc1 (stereo unspecified)	n	36	x	x	n	x	n	n
CCCCCCCCNC(=O)c1ccc(C)cc1	n	37	x	x	n	x	n	n
Cc1ccccc1CC(=O)c1ccc(O)c(C)c1O	n	n	n	n	n	n	x	x
O=C(NC1CCCC1)c1ccc2c(c1)N(Cc1ccccc1)CCS2	n	n	n	n	n	n	x	x
COc1ccc(NS(=O)(=O)c2cc([N+](=O)[O-])ccc2N/N=C\c2c(C)[nH]c3ccccc23)cc1	n	72	x	28	n	n	75	86
O=C(NCc1ccco1)c1ccc2nc([C@@H]3O[C@H](CO)[C@H](O)[C@H](O)[C@H]3O)[nH]c2c1	x	x	n	x	x	x	x	x
CN(C)CCC1CCN(c2cc(C#N)c(C#N)cc2[N+](=O)[O-])CC1	n	119	n	n	n	n	n	n
COc1ccc(/C=C/C(=O)c2ccncc2)c2ccccc12	n	63	n	n	n	n	73	81
COc1ccc(C(=O)C[n+]2cc(Br)cc3ccccc32)cc1[N+](=O)[O-]	n	45	n	n	n	n	39	56
NC(=O)CC(NC(=O)Cc1ccc(Cl)cc1)c1ccc(NC2CCCCC2)c([N+](=O)[O-])c1 (stereo unspecified)	n	n	n	n	n	n	x	x
COc1cc(/C=N/c2oc(C)c(C)c2C#N)cc(Br)c1O	n	n	x	n	n	n	x	x
COc1ccccc1C1CC(=O)Nc2cc(C)c(C)cc21 (stereo unspecified)	n	n	n	n	n	n	x	x
